12-LOX inh: Primary qHTS assay for inhibitors of human arachidonate 12S-lipoxygenase (ALOX12): Round 2; 580,000 compounds, 1.1% hits; purified 12hLO, xylenol orange hydroperoxide absorbance; Polyunsaturated fatty acid lipoxygenase ALOX12 (Homo sapiens), P18054; Potency, µM (doses to about 108 µM), usual class: inhibitors
Target sequence (P18054 whole entry, looked up): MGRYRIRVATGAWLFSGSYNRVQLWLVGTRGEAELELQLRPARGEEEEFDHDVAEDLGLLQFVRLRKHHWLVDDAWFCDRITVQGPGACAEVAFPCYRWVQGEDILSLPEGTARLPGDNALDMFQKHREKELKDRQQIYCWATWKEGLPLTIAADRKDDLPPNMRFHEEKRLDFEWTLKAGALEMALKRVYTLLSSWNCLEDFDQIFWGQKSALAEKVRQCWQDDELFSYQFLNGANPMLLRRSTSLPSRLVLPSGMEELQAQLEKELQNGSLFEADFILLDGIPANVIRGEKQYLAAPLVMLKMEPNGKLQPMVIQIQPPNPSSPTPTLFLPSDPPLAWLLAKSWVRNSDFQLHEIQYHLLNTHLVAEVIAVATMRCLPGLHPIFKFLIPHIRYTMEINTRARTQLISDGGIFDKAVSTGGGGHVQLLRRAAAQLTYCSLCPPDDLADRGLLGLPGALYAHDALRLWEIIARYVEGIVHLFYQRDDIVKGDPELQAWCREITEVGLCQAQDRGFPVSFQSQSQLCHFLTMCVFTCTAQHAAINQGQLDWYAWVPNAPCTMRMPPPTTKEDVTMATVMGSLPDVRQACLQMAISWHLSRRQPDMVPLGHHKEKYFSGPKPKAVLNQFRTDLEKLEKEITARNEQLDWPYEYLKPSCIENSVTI
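Purified human 12hLO at 150 nM in 25 mM Hepes, 0.01% Triton X-100, pH 7.0, preincubated 15 min at room temperature with compound. Reaction started with 40 uM arachidonic acid, 30 min at room temperature. Hydroperoxide measured by Fe-xylenol orange, 573/405 nm absorbance ratio.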
GCN5L2 inh: qHTS Assay for Inhibitors of GCN5L2. GCN5L2 HAT assay, ThioGlo1 CoA-SH fluorescence. Potency, µM (highest dose often 58.9 µM), most hits filed as inhibitors. Histone acetyltransferase KAT2A (Homo sapiens), Q92830. 390,000 compounds, 0.21% hits
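Preincubate 20nM GCN5L2 with compound 15 min, RT → add 50uM ThioGlo1 + 75uM H3(1-25) + 70uM acetyl-CoA → read fluorescence 0 and 20 min. Primary qHTS; fluorescent artifacts likely.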
PLK1 PBD block: qHTS for Inhibitors of PLK1-PDB (polo-like kinase 1 - polo-box domain): Primary Screen; Serine/threonine-protein kinase PLK1 (Homo sapiens), P53350; Plk1 PBD binding of FITC phosphopeptide, fluorescence polarization; Potency, µM, actives largely listed as inhibitors; 360,000 compounds, 2.8% hits; AID 720504, 2013; note: series mostly up to about 57 µM; nearly all actives have a fitted effect of over 65% in size
VDR inh: Inhibitors of the vitamin D receptor (VDR): qHTS; Vitamin D3 receptor (Homo sapiens), P11473; VDR-SRC2-3 peptide fluorescence polarization, 2 h; Potency, µM, most hits filed as inhibitors; 400,000 compounds, 0.93% hits
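Inhibition of the VDR/SRC2-3 peptide interaction is quantified by fluorescence polarization. Compounds (23 nl, pintool) incubate with the reagents for 2 hours at ambient room temperature.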
Hits are given with their value. Sampled rows, rich in hits. Any-hit rate of the full collection: about 3%. Calls come from the whole dose curve; as a rule, active = well fitted curve in the direction sought with a large enough effect; inconclusive = small, poorly fitted or top-dose-only effect, or another doubt; inactive = no such curve, though single readings can be large; an effect the other way counts as inactive or inconclusive.

What do the screens show for `CCCC(C)NC(=O)CN(c1cccc(OC)c1)S(C)(=O)=O` (stereo not drawn)?
12-LOX inh: inactive

What do the screens show for `Fc1ccc(C(c2nnnn2C2CCCC2)N(Cc2ccco2)CC2CCCO2)cc1` (stereo not drawn)?
12-LOX inh: inactive; GCN5L2 inh: inactive; PLK1 PBD block: inactive; VDR inh: inactive

How did Nc1nc(-c2ccc3c(c2)CCCC3)c(CC(=O)O)s1 do in these assays?
12-LOX inh: inconclusive; GCN5L2 inh: inactive; PLK1 PBD block: inactive; VDR inh: inactive

How did Cc1cccc(Oc2nc3ccccn3c(=O)c2/C=C(\C#N)C(=O)NC2CCS(=O)(=O)C2)c1 (stereo not drawn) do in these assays?
12-LOX inh: inactive; GCN5L2 inh: inactive; PLK1 PBD block: inactive; VDR inh: inconclusive

What do the screens show for `COc1ccc(/C=C2\SC(=S)N(CCCC(=O)N3CCOCC3)C2=O)cc1`?
12-LOX inh: 45µM; PLK1 PBD block: inactive; VDR inh: inactive

How did Cc1ccc(N=C2C(=O)Nc3ccccc32)cc1C do in these assays?
12-LOX inh: inactive; GCN5L2 inh: inactive; PLK1 PBD block: inactive; VDR inh: inactive

How did COC(=O)[C@@H]1Cc2ncn(Cc3ccc(Cl)cc3)c2CN1CCCc1ccccc1 do in these assays?
12-LOX inh: inactive

What do the screens show for `CCn1c(-c2ccc3[nH]c(C)c(C)c3c2)n[nH]c1=S`?
12-LOX inh: 10µM; GCN5L2 inh: inactive; PLK1 PBD block: inactive; VDR inh: inactive

How did COc1ccc(CNC(=O)CCc2ncc(-c3ccccc3)o2)cc1OC do in these assays?
12-LOX inh: inactive

How did C[C@H](NC(=O)[C@@H]1Cc2ccccc2CN1)C(=O)NCC1CCCO1 (stereo partly drawn) do in these assays?
12-LOX inh: inactive; GCN5L2 inh: inactive; PLK1 PBD block: 30µM; VDR inh: inactive

Results for COc1ccc2c(c1OC)C(=O)N1c3ccccc3N=C(c3ccc([N+](=O)[O-])cc3)CC21 (stereo not drawn) ?
12-LOX inh: inconclusive; GCN5L2 inh: inactive; PLK1 PBD block: inactive; VDR inh: 89.1µM

How did CCOC(=O)Cc1csc(N/N=C\c2cccc(Br)c2)n1 do in these assays?
12-LOX inh: inactive; GCN5L2 inh: inconclusive; PLK1 PBD block: 24µM; VDR inh: inconclusive

How did CC(C)NC(=O)c1cc(-c2ccco2)nn1-c1ccc(Cl)cc1 do in these assays?
12-LOX inh: inconclusive; GCN5L2 inh: inconclusive; PLK1 PBD block: inactive; VDR inh: inconclusive

What do the screens show for `COc1ccc(/C(=N\Nc2ccccc2C(=O)O)c2ccccc2)cc1`?
12-LOX inh: inactive; GCN5L2 inh: inactive; PLK1 PBD block: inconclusive; VDR inh: inactive

Results for CCOc1cc(/C=C2\C(=O)N(CCc3ccc(OC)c(OC)c3)C(C)=C2C(=O)OC)ccc1O ?
12-LOX inh: inconclusive; GCN5L2 inh: inactive; PLK1 PBD block: inactive; VDR inh: inactive

What do the screens show for `Cc1ccc([N+](=O)[O-])cc1S(=O)(=O)N(C)N=Cc1cnc2ccc(Br)cn12`?
12-LOX inh: 8.6µM

What do the screens show for `CCOC(=O)C1=C(C(C)=O)C(c2cccnc2)C(C#N)=C(N)O1` (stereo not drawn)?
12-LOX inh: inconclusive; GCN5L2 inh: inactive; PLK1 PBD block: inactive; VDR inh: inactive

How did Cc1cc(C)[n+](C)n1-c1ccccc1 do in these assays?
12-LOX inh: 18µM

Results for CC(=O)Oc1c(C)c(OC(C)=O)c2c(c1C(C)=O)OC1CC(=O)C(C(C)=O)=C(O)C21C (stereo not drawn) ?
12-LOX inh: 28µM; GCN5L2 inh: inactive; PLK1 PBD block: inactive; VDR inh: inactive

How did COc1cc(/C=C/C(=O)OCC(=O)Nc2ccc([N+](=O)[O-])cc2)ccc1O do in these assays?
12-LOX inh: inactive; GCN5L2 inh: inactive; PLK1 PBD block: inactive; VDR inh: inactive

How did CCNC(=O)c1c(O)c2c([nH]c1=O)CCCC2 do in these assays?
12-LOX inh: inactive; GCN5L2 inh: inactive; PLK1 PBD block: 26.7µM; VDR inh: inconclusive

How did COc1ccc(NC(=S)NNc2ccc([N+](=O)[O-])cc2S(=O)(=O)Nc2ccc(C)cc2C)cc1 do in these assays?
12-LOX inh: 22.4µM; GCN5L2 inh: inconclusive; PLK1 PBD block: 26.7µM; VDR inh: 44.7µM

How did O=C(O)c1[nH]c2ccccc2c1C(c1cc(Cl)cc([N+](=O)[O-])c1O)c1c(C(=O)O)[nH]c2ccccc12 do in these assays?
12-LOX inh: inconclusive; GCN5L2 inh: inconclusive; PLK1 PBD block: 7.5µM; VDR inh: 79µM

Results for COCCCNC(=O)c1cn(C)c(=O)c2cc(OC)c(OC)cc12 ?
12-LOX inh: inactive; GCN5L2 inh: inactive; PLK1 PBD block: inactive; VDR inh: inactive

Results for Cc1cc(Nc2ccc(Br)c(C)c2)n2nc(C)nc2n1 ?
12-LOX inh: inactive; GCN5L2 inh: inactive; PLK1 PBD block: 30µM; VDR inh: inconclusive

Results for CC1CCc2c(sc3ncnc(SCC(=O)Nc4ccc(C(=O)O)cc4)c23)C1 (stereo not drawn) ?
12-LOX inh: inactive; GCN5L2 inh: inactive; PLK1 PBD block: 59.7µM; VDR inh: inactive

What do the screens show for `COc1ccc(/C=C2/CCn3c2nc2cc(Cl)ccc2c3=O)cc1O`?
12-LOX inh: 1.78µM

How did Cc1cc(C)cc(C(=O)NCc2ccco2)c1 do in these assays?
12-LOX inh: inactive

Results for CCOC(=O)c1c(NC(=O)c2cc(-c3ccc(Cl)cc3)on2)sc(C)c1C ?
12-LOX inh: inactive; GCN5L2 inh: inactive; VDR inh: inactive

What do the screens show for `O=C(CSc1ccc(Cl)cc1)c1cc2ccccc2oc1=O`?
12-LOX inh: 7.1µM

How did COC(=O)CC/C(=N/Nc1ccc(Cl)c(Cl)c1)C(=O)OC do in these assays?
12-LOX inh: 16µM; GCN5L2 inh: inactive; PLK1 PBD block: inactive; VDR inh: inactive

Results for Cc1cccnc1NC(=S)Nc1ncccc1C ?
12-LOX inh: inactive; GCN5L2 inh: inactive; PLK1 PBD block: inactive; VDR inh: inactive

Results for Cc1ccc(N2C(=O)SC(Cc3ccccc3)C2=O)cc1 (stereo not drawn) ?
12-LOX inh: inconclusive; GCN5L2 inh: inactive; PLK1 PBD block: 7.52µM; VDR inh: inconclusive

Results for Cc1ccc(S(=O)(=O)NNC(=O)C2COc3ccccc3O2)cc1 (stereo not drawn) ?
12-LOX inh: inactive; GCN5L2 inh: inactive; PLK1 PBD block: inactive; VDR inh: inactive

What do the screens show for `CC1CCCN(C(=O)CCc2c[nH]c3ccccc23)C1` (stereo not drawn)?
12-LOX inh: inactive

What do the screens show for `C=CCN1C(=O)/C(=C\c2ccc(OC(=O)c3ccco3)c(OC)c2)SC1=S`?
12-LOX inh: inactive; GCN5L2 inh: inactive; PLK1 PBD block: inactive; VDR inh: inactive

Results for O=C(NCc1ccccc1Cl)C(=O)Nc1ccccc1 ?
12-LOX inh: inactive

What do the screens show for `CC(NC(=O)c1cc(-c2ccco2)nc2ccccc12)C(=O)NCc1ccccc1` (stereo not drawn)?
12-LOX inh: 39.8µM

Results for CC(C)(C)C(=O)CSc1nnc(COc2ccc(Cl)cc2)n1-c1ccc(Cl)cc1 ?
12-LOX inh: inactive

How did Cn1nc(C(C)(C)C)c([N+](=O)[O-])c1C(=O)NCCO do in these assays?
12-LOX inh: inactive; GCN5L2 inh: inactive; PLK1 PBD block: 24µM; VDR inh: inconclusive

Results for Cc1oc2c(c1C(=O)Nc1cccc3ccccc13)CCCC2 ?
12-LOX inh: inactive; GCN5L2 inh: inactive; PLK1 PBD block: 3µM; VDR inh: inconclusive

What do the screens show for `CCCCCSc1nc2c(c(=O)[nH]c(=O)n2C)n1CC`?
12-LOX inh: inactive; PLK1 PBD block: 21µM; VDR inh: inconclusive

Results for CC1(C(=O)NS(=O)(=O)c2cccc(Cl)c2)CCN1C(=O)c1cccc(F)c1 (stereo not drawn) ?
12-LOX inh: inactive; PLK1 PBD block: inactive

Results for CC1=CC(=C(C#N)c2nc3ccccc3s2)C=C(C)N1CC1CCCO1 (stereo not drawn) ?
12-LOX inh: inconclusive; GCN5L2 inh: inactive; PLK1 PBD block: 27µM; VDR inh: inactive

Assay outcomes: PubChem BioAssay, National Center for Advancing Translational Sciences (NCATS)
